Measured values reported in PubChem BioAssay (EPA / NIEHS).
Activity calls are given as the source filed them. How the source made its calls: active means hit-call score of the fitted dose curve at least 0.9, where 1 is the maximum; inactive means score below 0.9.

Key:
Conditions in all cases: mRNA level, 48 h; actives raise or lower the signal
[1] = read-out: Ezrin (EZR), EZR (gene 7430); assay: LTEA_HepaRG_EZR: Life Technologies and Expression Analysis (LTEA) Assay for Ezrin (EZR) using HepaRG (AID 2283491)
In short: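 EZR transcript levels came from Fluidigm qRT-PCR and were normalized to three housekeeping genes after 48 h chemical exposure of HepaRG cells. Dosing used an 8-point half-log series with a 100 uM top concentration in 0.5% DMSO, tested in duplicate; both directions were fitted versus vehicle.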

[2] = read-out: Cytochrome P450 3A7 (Homo sapiens) (UniProt P24462); assay: LTEA_HepaRG_CYP3A7: Life Technologies and Expression Analysis (LTEA) Assay for CYP3A7 using HepaRG (AID 2283492)
In short: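 qRT-PCR of CYP3A7 in HepaRG lysates after 48 h treatment; concentration-response (8 points, max 100 uM) analysed bidirectionally relative to 0.5% DMSO controls.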

CYP3A5 (gene 1577) = assay: LTEA_HepaRG_CYP3A5: Life Technologies and Expression Analysis (LTEA) Assay for CYP3A5 using HepaRG (AID 2283493)
In short: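 mRNA levels were quantified by qRT-PCR on Fluidigm arrays and normalized to three housekeeping genes. Differentiated HepaRG cells received 48 h exposure (top 100 uM, half-log steps, 0.5% DMSO vehicle, duplicate); bidirectional fitting versus DMSO.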

[3] = read-out: Cytochrome P450 4A22 (Homo sapiens) (UniProt Q5TCH4); assay: LTEA_HepaRG_CYP4A22: Life Technologies and Expression Analysis (LTEA) Assay for Cytochrome P450 4A22 (CYP4A22) using HepaRG (AID 2283495)
In short: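 Concentration-response (8 points, max 100 uM, 0.5% DMSO) in human HepaRG liver cells after 48 h exposure. CYP4A22 mRNA by TaqMan qRT-PCR with housekeeping-gene normalization.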

[4] = read-out: Cytochrome P450 7A1 (Homo sapiens) (UniProt P22680); assay: LTEA_HepaRG_CYP7A1: Life Technologies and Expression Analysis (LTEA) Assay for Cytochrome P450 7A1 (CYP7A1) using HepaRG (AID 2283496)
In short: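 HepaRG, 48 h exposure, 8-pt half-log series from 100 uM, 0.5% DMSO vehicle, duplicates. Readout: TaqMan qRT-PCR mRNA vs three housekeeping genes; bidirectional curve fit against DMSO baseline.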

[5] = read-out: Glutathione S-Transferase (GSTA2), GSTA2 (gene 2939); assay: LTEA_HepaRG_GSTA2: Life Technologies and Expression Analysis (LTEA) Assay for Glutathione S-Transferase (GSTA2) using HepaRG (AID 2283497)
In short: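 Oxidative-stress marker GSTA2 is quantified by TaqMan qRT-PCR in HepaRG cultures treated 48 h across an eight-point range to 100 uM. Expression is normalized to endogenous controls and compared with 0.5% DMSO vehicle.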

[6] = read-out: Glutamate-cysteine ligase catalytic (GCLC), GCLC (gene 2729); assay: LTEA_HepaRG_GCLC: Life Technologies and Expression Analysis (LTEA) Assay for Glutamate-cysteine ligase catalytic (GCLC) using HepaRG (AID 2283498)
In short: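 Oxidative-stress marker GCLC is measured as mRNA change in human HepaRG liver cells after 48 h chemical treatment in 0.5% DMSO, eight concentrations from 100 uM. Activity is fitted bidirectionally against vehicle.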

[7] = read-out: growth arrest and DNA damage 45 (GADD45G), GADD45G (gene 10912); assay: LTEA_HepaRG_GADD45G: Life Technologies and Expression Analysis (LTEA) Assay for growth arrest and DNA damage 45 (GADD45G) using HepaRG (AID 2283499)
In short: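 Concentration-response in HepaRG: 48 h dosing, 0.5% DMSO, highest level 100 uM. GADD45G expression by qRT-PCR, normalised to endogenous controls; bidirectional fit to DMSO.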

[8] = read-out: Glutamate-cysteine ligase regulatory (GCLM), GCLM (gene 2730); assay: LTEA_HepaRG_GCLM: Life Technologies and Expression Analysis (LTEA) Assay for Glutamate-cysteine ligase regulatory (GCLM) using HepaRG (AID 2283500)
In short: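 GCLM expression quantified by qRT-PCR, normalized to three housekeeping genes, after 48 h chemical treatment of HepaRG cells in duplicate at 8 concentrations (top 100 uM, half-log steps, 0.5% DMSO). Changes fitted both directions against vehicle.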

[9] = read-out: Glutathione S-transferase M3 (GSTM3), GSTM3 (gene 2947); assay: LTEA_HepaRG_GSTM3: Life Technologies and Expression Analysis (LTEA) Assay for Glutathione S-transferase M3 (GSTM3) using HepaRG (AID 2283501)
In short: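 Expression of GSTM3 is determined by qRT-PCR in human liver HepaRG cells treated 48 h with an 8-point half-log range from 100 uM in 0.5% DMSO.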

[10] = read-out: Heat shock 70 kDa protein 1 (HSPA1A), gene 3303; assay: LTEA_HepaRG_HSPA1A: Life Technologies and Expression Analysis (LTEA) Assay for Heat shock 70 kDa protein 1 (HSPA1A) using HepaRG (AID 2283502)
In short: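 HSPA1A expression measured by qRT-PCR with ACTB/GAPDH/POLR2A normalization; curves fitted in both directions relative to DMSO vehicle. Exposure: 48 h in HepaRG cells, duplicate 8-point half-log series from 100 uM, 0.5% DMSO, serum-free induction medium.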

[11] = read-out: Hypoxia-inducible factor 1-alpha (Homo sapiens) (UniProt Q16665); assay: LTEA_HepaRG_HIF1A: Life Technologies and Expression Analysis (LTEA) Assay for Hypoxia-inducible factor 1 (HIF1A) Trancription factor using HepaRG (AID 2283503)
In short: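 HIF1A transcript level read by qRT-PCR (ACTB, GAPDH, POLR2A normalization) after 48 h chemical exposure of HepaRG cultures. Eight half-log concentrations, top 100 uM, 0.5% DMSO vehicle, duplicates; bidirectional curve fit against DMSO baseline.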

[12] = read-out: 3-Hydroxy-3-Methylglutaryl-CoA Synthase 2 (HMGCS2), HMGCS2 (gene 3158); assay: LTEA_HepaRG_HMGCS2: Life Technologies and Expression Analysis (LTEA) Assay for 3-Hydroxy-3-Methylglutaryl-CoA Synthase 2 (HMGCS2) using HepaRG (AID 2283504)
In short: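 This steatosis marker was read as HMGCS2 mRNA change in HepaRG cells treated 48 h with up to 100 uM chemical. Normalisation used housekeeping genes; activity in either direction was fitted relative to 0.5% DMSO vehicle.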

HGF (gene 3082) = assay: LTEA_HepaRG_HGF: Life Technologies and Expression Analysis (LTEA) Assay for Hepatocyte Growth Facto (HGF) using HepaRG (AID 2283505)
In short: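 Using HepaRG monolayers kept in 0.5% DMSO, chemicals were tested in duplicate over eight half-log concentrations from 100 uM for 48 h. Endpoint: HGF mRNA change relative to DMSO, normalized to ACTB/GAPDH/POLR2A.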

[13] = read-out: Insulin Like Growth Factor 1 (IGF1), IGF1 (gene 3479); assay: LTEA_HepaRG_IGF1: Life Technologies and Expression Analysis (LTEA) Assay for Insulin Like Growth Factor 1 (IGF1) using HepaRG (AID 2283506)
In short: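 Expression measured by TaqMan qRT-PCR on a Fluidigm array, with three housekeeping genes for normalisation, after 48 h treatment of HepaRG cells. Top concentration 100 uM with half-log steps, 0.5% DMSO vehicle, bidirectional fit.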

[14] = read-out: Intercellular Adhesion Molecule 1 (ICAM1), ICAM1 (gene 3383); assay: LTEA_HepaRG_ICAM1: Life Technologies and Expression Analysis (LTEA) Assay for Intercellular Adhesion Molecule 1 (ICAM1) using HepaRG (AID 2283507)
In short: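 Using the human liver line HepaRG, compounds are tested in duplicate over 48 h at concentrations up to 100 uM. Expression is determined by TaqMan qRT-PCR, normalized to endogenous controls, and analysed relative to 0.5% DMSO vehicle.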

[15] = read-out: Insulin-like growth factor-binding protein 1 (IGFBP1), IGFBP1 (gene 3484); assay: LTEA_HepaRG_IGFBP1: Life Technologies and Expression Analysis (LTEA) Assay for Insulin-like growth factor-binding protein 1 (IGFBP1) using HepaRG (AID 2283508)
In short: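 HepaRG, 48 h, 8 conc. (max 100 uM, half-log), duplicates, 0.5% DMSO. Readout: TaqMan qRT-PCR, ACTB/GAPDH/POLR2A normalisation. Fit: bidirectional vs DMSO.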

[16] = read-out: Interleukin 6 (IL6), IL6 (gene 3569); assay: LTEA_HepaRG_IL6: Life Technologies and Expression Analysis (LTEA) Assay for Interleukin 6 (IL6) using HepaRG (AID 2283509)
In short: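 Changes in IL6 mRNA, up or down relative to 0.5% DMSO controls, were derived from concentration-response curves in human HepaRG cells treated for 48 h at up to 100 uM, with ACTB, GAPDH and POLR2A as normalizers.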

[17] = read-out: Interleukin 6 Receptor (IL6R), IL6R (gene 3570); assay: LTEA_HepaRG_IL6R: Life Technologies and Expression Analysis (LTEA) Assay for Interleukin 6 Receptor (IL6R) using HepaRG (AID 2283510)
In short: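 IL6R transcript level by qRT-PCR after 48 h chemical exposure (8-point, half-log, max 100 uM, 0.5% DMSO vehicle) of HepaRG cells in serum-free induction medium. Normalized to three housekeeping genes; curves fitted in both directions relative to DMSO.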

Measured: AC50

Chain of Hypoxia-inducible factor 1-alpha (Homo sapiens) (Q16665 whole entry, looked up): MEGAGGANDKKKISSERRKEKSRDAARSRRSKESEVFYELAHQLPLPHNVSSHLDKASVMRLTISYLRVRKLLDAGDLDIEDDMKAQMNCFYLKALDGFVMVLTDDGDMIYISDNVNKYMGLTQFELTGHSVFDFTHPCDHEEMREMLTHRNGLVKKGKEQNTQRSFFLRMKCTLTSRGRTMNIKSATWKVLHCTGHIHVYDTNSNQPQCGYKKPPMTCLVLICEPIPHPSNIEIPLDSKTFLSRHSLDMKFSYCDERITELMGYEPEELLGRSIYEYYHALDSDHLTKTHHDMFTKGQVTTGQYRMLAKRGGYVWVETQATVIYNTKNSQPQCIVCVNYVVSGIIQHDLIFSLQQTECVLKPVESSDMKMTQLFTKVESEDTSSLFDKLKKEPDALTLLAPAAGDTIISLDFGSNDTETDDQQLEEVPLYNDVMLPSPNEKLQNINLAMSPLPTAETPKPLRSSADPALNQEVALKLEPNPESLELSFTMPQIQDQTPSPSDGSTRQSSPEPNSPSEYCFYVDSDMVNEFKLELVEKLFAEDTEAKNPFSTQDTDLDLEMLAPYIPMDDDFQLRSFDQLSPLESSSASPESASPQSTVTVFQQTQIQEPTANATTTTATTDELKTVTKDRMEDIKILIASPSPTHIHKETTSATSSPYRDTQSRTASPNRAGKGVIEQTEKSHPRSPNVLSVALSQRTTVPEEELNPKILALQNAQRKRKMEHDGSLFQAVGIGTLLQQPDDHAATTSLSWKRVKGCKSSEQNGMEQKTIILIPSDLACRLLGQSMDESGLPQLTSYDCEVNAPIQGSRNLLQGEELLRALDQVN
Chain of Cytochrome P450 3A7 (Homo sapiens) (P24462 whole entry, looked up): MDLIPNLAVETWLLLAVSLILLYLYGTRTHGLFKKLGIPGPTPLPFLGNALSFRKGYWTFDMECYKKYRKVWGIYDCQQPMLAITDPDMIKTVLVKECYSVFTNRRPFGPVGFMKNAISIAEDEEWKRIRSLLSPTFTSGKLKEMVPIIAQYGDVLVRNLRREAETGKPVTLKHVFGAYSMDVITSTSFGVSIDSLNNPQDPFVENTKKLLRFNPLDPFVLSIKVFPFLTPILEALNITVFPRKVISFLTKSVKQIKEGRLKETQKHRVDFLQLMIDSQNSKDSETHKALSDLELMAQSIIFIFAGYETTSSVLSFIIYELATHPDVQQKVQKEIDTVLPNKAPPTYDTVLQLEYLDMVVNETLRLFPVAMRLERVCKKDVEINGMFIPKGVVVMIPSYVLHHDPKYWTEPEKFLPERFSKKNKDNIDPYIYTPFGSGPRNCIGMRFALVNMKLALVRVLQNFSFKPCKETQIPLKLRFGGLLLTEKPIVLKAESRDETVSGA

CCCCN(CCCC)SN(C)C(=O)Oc1cccc2c1OC(C)(C)C2
active: [2] 4.49 µM | [4] 50 µM
inactive: all other assays above

c1ccc(OP(Oc2ccccc2)Oc2ccccc2)cc1
inactive: all assays above

CCOP(=S)(Oc1ccc([N+](=O)[O-])cc1)c1ccccc1 (centres undefined)
active: [2] 2.87 µM | [7] 65.7 µM | [15] 5.97 µM
not listed: CYP3A5 (gene 1577) | [6] | [10]
inactive: all other assays above

COCCOCCO
not listed: [2]
inactive: all other assays above

O=P1(N(CCCl)CCCl)NCCCO1 (centres undefined)
not listed: [11]
inactive: all other assays above

O=[N+]([O-])c1ccc(Cl)c(Cl)c1
inactive: all assays above

CC(C)(C)c1ccc(O)cc1
not listed: [2] | CYP3A5 (gene 1577) | [3] | [4] | HGF (gene 3082)
inactive: all other assays above

OCC1CO1 (centres undefined)
inactive: all assays above

Cc1ccc(N)cc1N
active: [4] 18 µM
inactive: all other assays above

Nc1cc2c3c(c1)C(c1ccccc1)=N[C@@H](NC(=O)c1cccnc1)C(=O)N3CC2
active: [2] 5.11 µM | [3] 10.9 µM | [13] 11.8 µM
inactive: all other assays above

O=C(O)C(Cl)Cl
inactive: all assays above
